Measurements taken from PubChem BioAssay.
Values without a mark were called inactive. Active and inactive are the calls of the source.

Experiment: PSAC antagonists in infected red cells, primary screen, cell-based, P. falciparum Indochina, OD700, 2 h (AID 1155);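 note: lysis reports solute entry through the parasite surface anion channel PSAC; channel blockers reduce lysis of infected cells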
Conditions: P. falciparum Indochina infected erythrocytes, osmotic lysis OD700; higher = more signal, called active from +8 up or from −8 down

SMILES	z-score
CCCCC(CC)C(O)C1C=CC2C(=O)N(c3ccccc3)C(=O)C2N1Nc1ccc([N+](=O)[O-])cc1 (stereo not drawn)	0.724
C=C(COC)/C(=C/C[C@@H](OC(=O)c1ccncc1)c1ccc(CO)o1)c1cnc2ccccc2c1	1.24
COCCCNC(=O)[C@@H]1c2ccccc2C(=O)N(Cc2ccccc2C(F)(F)F)[C@H]1c1ccc(CO)cc1	0.165
CCCN1C(=O)[C@]2(Cc3ccccc3)N=C(c3ccc(OCCCO)cc3)O[C@@H]2c2ccccc21	27.2 (active)
CO[C@H]1O[C@H](CO)[C@@H](OC(=O)Nc2ccccc2-c2ccccc2)[C@H](OC(=O)Nc2ccc3c(c2)OCO3)[C@@H]1OC(=O)Nc1ccc2c(c1)OCO2	2.72
COCCOC(=O)N1C(=O)[C@@]2(c3cc(C#CC4(O)CCCCCC4)ccc31)[C@H](C(N)=O)[C@H]1C(=O)O[C@H](c3ccccc3)[C@H](c3ccccc3)N1[C@@H]2c1ccc(O)cc1	-0.269
CC(CO)N1C(=O)[C@@H]2C3C(=O)OCCC/C=C\[C@H]3OC23C=CCN(Cn2nnc4ccccc42)C(=O)[C@@H]13 (stereo partly drawn)	0.132
C[C@]1(C(=O)NC2CC2)c2ccccc2C(=O)N(Cc2ccc(OC(F)(F)F)cc2)[C@H]1c1ccc(CO)cc1	0.258
COc1ccc([Si](C)(C)[C@H]2[C@H](CCn3cc([C@H](O)c4ccccc4)nn3)O[C@@]3(C(=O)N(Cc4cccc(N5C(=O)c6cccc7cccc5c67)c4)c4ccccc43)[C@@H]2C)cc1	-0.38
COc1ccc([Si](C)(C)[C@H]2[C@H](CCO)O[C@@]3(C(=O)N(Cc4cccc(N5CCCCC5=O)c4)c4ccccc43)[C@@H]2C)cc1	1.94
O=C1O[C@@H](c2ccccc2)[C@@H](c2ccccc2)N2[C@@H](c3ccc(O)cc3)[C@]3(C(=O)Nc4ccc(C#CCCO)cc43)[C@@H](C(=O)NC[C@H](O)c3ccccc3)[C@H]12	0.31
CC(C)CN1C(=O)[C@@]2(Cc3ccccc31)c1ccccc1C(=O)N(Cc1ccccc1C(F)(F)F)[C@H]2c1ccc(CO)cc1	-0.419
CC(C)C(O)C1C=CC2C(=O)N(C)C(=O)C2N1N(c1ccccc1)c1ccccc1 (stereo not drawn)	0.167
C=CCC(OC(C)=O)[C@@H]1[C@@H](N(Cc2ccc(-c3ccccc3)cc2)C(=O)c2cccc3ccccc23)c2cc(OCCCO)ccc2N1C(=O)Cc1ccc2ccccc2c1 (stereo partly drawn)	0.355
Cc1ccc(S[C@]2(C(=O)NC3CC3)CC(=O)N(Cc3ccccc3Cl)[C@@H]2c2ccc(CO)cc2I)cc1	0.789
O=C1NCC(=O)N2[C@@H]1C[C@@H](C(=O)O)[C@H]2c1ccc(O)cc1	0.328
CC(C)CNC(=O)[C@@]1(c2ccc([N+](=O)[O-])cc2)CC(=O)N(C2CCCCC2)[C@@H]1c1ccc(CO)cc1I	2.15
COc1ccc(NN2C(C(O)c3ccccn3)C=CC3C(=O)N(C4CCCCC4)C(=O)C32)cc1 (stereo not drawn)	0.539
[N-]=[N+]=NCc1ccccc1C[C@@]1(C(N)=O)N=C(c2ccc(OCCCO)cc2)O[C@@H]1c1ccccc1CN=[N+]=[N-]	10.1 (active)
CN1C(=O)C2C=CC(C(O)c3c(F)cccc3Cl)N(Nc3ccccc3)C2C1=O (stereo not drawn)	0.733
COC(=O)c1c(CC[C@@H](CO)NC(=O)N[C@H](Cn2cc(-c3ccccc3C)nn2)C(C)C)oc(C(C)=O)c1C(=O)OC	-0.0484
C=CCOC(=O)[C@@H]1[C@H]2C(=O)O[C@H](c3ccccc3)[C@H](c3ccccc3)N2[C@H](c2ccc(OCCOC(=O)[C@H]3C[C@H]4C(=O)N[C@@H](CCCCN(C)C)C(=O)N4[C@H]3c3cccc(OCCO)c3)cc2)[C@@]12C(=O)Nc1ccc(I)cc12	1.16
COc1ccc([Si](C)(C)[C@@H]2[C@@H](CCO)O[C@]3(C(=O)N(Cc4cccc(N5C(=O)c6ccccc6Oc6ccccc65)c4)c4ccccc43)[C@H]2C)cc1	3.13
C=CC[C@]1(C(=O)N(C)C)N=C(c2ccc(OCCCO)cc2)O[C@H]1c1ccccc1N=[N+]=[N-]	28.4 (active)
COCCOC(=O)N1C(=O)[C@@]2(c3cc(C#CCC(C(=O)OC)C(=O)OC)ccc31)[C@H](c1ccc(OCCO)cc1)N1[C@H](c3ccccc3)[C@H](c3ccccc3)OC(=O)[C@H]1[C@@H]2C(=O)N1CCN(c2ncccn2)CC1	1.35
COCCOC(=O)N1C(=O)[C@@]2(c3cc(C#CC4(O)CCCCCC4)ccc31)[C@H](c1ccccc1OCCO)N1[C@H](c3ccccc3)[C@H](c3ccccc3)OC(=O)[C@H]1[C@@H]2C(N)=O	1.76
C=CCNC(=O)[C@H]1[C@@H]2C(=O)O[C@@H](c3ccccc3)[C@@H](c3ccccc3)N2[C@@H](c2ccccc2OCCO)[C@]12C(=O)N(C(=O)OCCOC)c1ccc(C#CC3=CCCCC3)cc12	1.32
C=CCN1C(=O)[C@@]2(O[C@@H](CCn3cc([C@H](O)c4ccccc4)nn3)[C@H]([Si](C)(C)c3ccc(OC)cc3)[C@H]2C)c2ccccc21	1.93
